# Measured values: PubChem BioAssay (EPA / NIEHS)
# Records with an inconclusive call do not appear. Activity calls are given as the source filed them. Rule for the calls: active = hit-call score of the fitted dose curve at least 0.9, where 1 is the maximum; inconclusive = response in the unintended direction; inactive = score below 0.9.
# Experiments:
# [1] = target: rat Neonicotinoid receptor (NNR), Chrna7 (gene 25302) (UniProt Q05941); assay: NVS_LGIC_rNNR_BungSens: NovaScreen (NVS) Ligand-Gated Ion Channel Assay for rat Neonicotinoid receptor (NNR) (AID 2283315)
# rat Neonicotinoid receptor (NNR), Chrna7 (gene 25302), sequence (Q05941 whole entry, looked up): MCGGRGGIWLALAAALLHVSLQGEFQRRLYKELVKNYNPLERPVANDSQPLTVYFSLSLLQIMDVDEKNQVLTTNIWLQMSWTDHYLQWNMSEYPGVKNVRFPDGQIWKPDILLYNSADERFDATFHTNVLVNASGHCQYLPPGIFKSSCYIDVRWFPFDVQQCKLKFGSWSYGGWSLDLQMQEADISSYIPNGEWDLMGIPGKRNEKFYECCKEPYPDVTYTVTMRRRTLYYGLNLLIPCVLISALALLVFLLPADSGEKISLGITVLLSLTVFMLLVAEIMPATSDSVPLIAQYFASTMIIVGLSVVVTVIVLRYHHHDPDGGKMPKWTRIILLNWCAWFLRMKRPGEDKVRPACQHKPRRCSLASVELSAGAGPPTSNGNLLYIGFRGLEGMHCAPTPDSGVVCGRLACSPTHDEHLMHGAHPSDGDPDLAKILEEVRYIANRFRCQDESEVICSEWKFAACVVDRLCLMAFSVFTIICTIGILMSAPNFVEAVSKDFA
# Outline: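 Radioligand displacement binding on rat cortical membranes, 2.5 h incubation, filtration and scintillation counting. Loss of specific binding fitted relative to DMSO.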
# [2] = target: rat Peripheral-type Benzodiazepine Receptor (PBR), Tspo (gene 24230) (UniProt P16257); assay: NVS_MP_rPBR: NovaScreen (NVS) Membrane Protein Assay for rat Peripheral-type Benzodiazepine Receptor (PBR) (AID 2283335)
# rat Peripheral-type Benzodiazepine Receptor (PBR), Tspo (gene 24230), sequence (P16257 whole entry, looked up): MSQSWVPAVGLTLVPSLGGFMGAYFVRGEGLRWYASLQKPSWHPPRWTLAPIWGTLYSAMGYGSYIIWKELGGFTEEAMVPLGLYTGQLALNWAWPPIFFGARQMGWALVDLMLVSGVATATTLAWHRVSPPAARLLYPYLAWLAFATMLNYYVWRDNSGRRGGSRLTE
# Outline: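 Rat kidney membranes; radioligand binding with displacement, filter-based scintillation counting, 1 h incubation. Primary screen in duplicate at 25 uM, actives followed in concentration series; loss of binding vs DMSO.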
# [3] = test system: NCBI gene 24521; assay: NVS_IC_rKATPCh: NovaScreen (NVS) Ion Channel Assay for rat Potassium Channel, ATP-Sensitive (KATPCh) (AID 2283319)
# Outline: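 Rat cortical membranes; radioligand binding at ATP-sensitive K channel site, filter-based scintillation counting 2 h after dosing. Single-point duplicate screen at 25 uM, hits rerun in concentration-response up to 50 uM; loss of signal versus DMSO.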
# [4] = target: human Serotonin, 5-Hydroxytryptamine Receptor 3 (5HT3), HTR3A (gene 3359) (UniProt P46098); assay: NVS_LGIC_h5HT3: NovaScreen (NVS) Ligand-Gated Ion Channel Assay for human Serotonin, 5-Hydroxytryptamine Receptor 3 (5HT3) (AID 2283325)
# Outline: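 Radioligand displacement binding to human 5-HT3 from HEK293 membranes, read by filter-based scintillation counting after 1 h. Screen at 25 uM in duplicate; chemicals passing threshold were retested in concentration-response up to 50 uM.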
# [5] = target: rat Oxytocin Receptor (OXT), Oxtr (gene 25342) (UniProt P70536); assay: NVS_GPCR_rOXT: NovaScreen (NVS) G Protein-Coupled Receptor Assay for rat Oxytocin Receptor (OXT) (AID 2283330)
# rat Oxytocin Receptor (OXT), Oxtr (gene 25342), sequence (P70536 whole entry, looked up): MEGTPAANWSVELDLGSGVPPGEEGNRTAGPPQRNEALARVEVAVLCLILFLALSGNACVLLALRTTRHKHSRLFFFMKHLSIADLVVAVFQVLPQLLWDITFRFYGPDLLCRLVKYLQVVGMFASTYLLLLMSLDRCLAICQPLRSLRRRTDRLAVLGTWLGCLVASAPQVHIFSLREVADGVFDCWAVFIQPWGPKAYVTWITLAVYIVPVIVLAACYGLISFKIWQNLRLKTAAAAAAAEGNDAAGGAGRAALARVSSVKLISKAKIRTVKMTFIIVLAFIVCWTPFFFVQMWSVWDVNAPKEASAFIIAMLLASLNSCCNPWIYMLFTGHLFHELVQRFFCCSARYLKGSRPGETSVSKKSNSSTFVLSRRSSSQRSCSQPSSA
# Outline: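 Radioligand displacement on rat uterine membranes, 1 h incubation, filter-based scintillation counting. Chemicals were screened in duplicate at 25 uM, and those passing threshold were retested in concentration-response up to 50 uM. Loss of binding was fitted versus DMSO.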
# [6] = NVS_IC_rCaBTZCHL: NovaScreen (NVS) Ion Channel Assay for Calcium Channel, Type L, Benzothiazepine Site (CaBTZCHL) (AID 2283337)
# Outline: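 Radioligand displacement at the benzothiazepine site using rat cortical membranes; bound label measured by filtration and scintillation counting 1.5 h after dosing. Single-point 25 uM in duplicate, then concentration series; DMSO baseline.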
# [7] = NVS_IC_rCaDHPRCh_L: NovaScreen (NVS) Ion Channel Assay for rat Calcium Channel, Type L, Dihydropyridine Site (CaDHPRCh_L) (AID 2283320)
# Outline: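 Radioligand binding to dihydropyridine site on rat cortical membranes, filter-based scintillation counting, 1 h after dosing. Screened in duplicate at 25 uM; actives rerun in concentration-response up to 50 uM. Loss of signal versus DMSO baseline.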
# [8] = target: rat Opioid Receptor, Non-selective Binding, Oprm1 (gene 25601) (UniProt P33535); assay: NVS_GPCR_rOpiate_NonSelective: NovaScreen (NVS) G Protein-Coupled Receptor Assay for rat Opioid Receptor, Non-selective Binding (AID 2283318)
# rat Opioid Receptor, Non-selective Binding, Oprm1 (gene 25601), sequence (P33535 whole entry, looked up): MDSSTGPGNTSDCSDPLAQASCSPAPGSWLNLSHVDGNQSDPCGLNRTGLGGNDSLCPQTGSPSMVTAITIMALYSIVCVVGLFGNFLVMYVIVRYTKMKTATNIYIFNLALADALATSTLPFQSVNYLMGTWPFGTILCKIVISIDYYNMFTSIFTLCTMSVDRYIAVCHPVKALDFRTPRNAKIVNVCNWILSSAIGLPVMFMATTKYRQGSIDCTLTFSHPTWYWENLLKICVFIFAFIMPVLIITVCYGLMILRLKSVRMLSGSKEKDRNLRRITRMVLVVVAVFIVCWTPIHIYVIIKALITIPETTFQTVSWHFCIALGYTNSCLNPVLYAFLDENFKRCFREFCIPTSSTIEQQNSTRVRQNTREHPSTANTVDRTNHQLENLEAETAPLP
# Outline: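 Rat forebrain membranes, cell-free radioligand binding with filter-based scintillation counting, read 1.5 h after dosing. Primary screen in duplicate at 25 uM; actives retested in concentration series. Loss of signal versus DMSO baseline scored.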
# [9] = target: rat Glutamate, NMDA Agonist Site (GluNMDA), Grin1 (gene 24408) (UniProt P35439); assay: NVS_LGIC_rGluNMDA_Agonist: NovaScreen (NVS) Ligand-Gated Ion Channel Assay for rat Glutamate, NMDA Agonist Site (GluNMDA) (AID 2283327)
# Outline: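 Rat forebrain membranes, radioligand binding in the agonist-site protocol; 1 h after dosing; filter-based scintillation counting. Single-concentration duplicate screen at 25 uM, then concentration-response up to 50 uM for actives; gain-of-signal vs DMSO.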
# [10] = target: human Peripheral-type Benzodiazepine Receptor (PBR), TSPO (gene 706) (UniProt P30536); assay: NVS_MP_hPBR: NovaScreen (NVS) Membrane Protein Assay for human Peripheral-type Benzodiazepine Receptor (PBR) (AID 2283331);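 note: hits reduce radioligand binding relative to DMSO baseline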
# human Peripheral-type Benzodiazepine Receptor (PBR), TSPO (gene 706), sequence (P30536 whole entry, looked up): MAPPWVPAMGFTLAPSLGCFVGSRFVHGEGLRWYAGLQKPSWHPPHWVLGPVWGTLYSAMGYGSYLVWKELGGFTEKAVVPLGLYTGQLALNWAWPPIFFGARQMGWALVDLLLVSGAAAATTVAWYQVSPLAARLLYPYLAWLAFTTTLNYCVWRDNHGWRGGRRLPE
# Outline: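 Radioligand displacement on human colonic cell membranes, 1 h incubation; bound radioactivity by filtration and scintillation counting. Primary screen in duplicate at 25 uM single concentration, actives followed up in concentration series; loss of binding versus DMSO.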
# [11] = target: Voltage-dependent N-type calcium channel subunit alpha-1B (Rattus norvegicus) (UniProt Q02294); assay: NVS_IC_rCaChN: NovaScreen (NVS) Ion Channel Assay for rat Calcium Channel, Type N (CaChN) (AID 2283317)
# [12] = target: Voltage-gated inwardly rectifying potassium channel KCNH2 (Homo sapiens) (UniProt Q12809); assay: NVS_IC_hKhERGCh: NovaScreen (NVS) Ion Channel Assay for human Potassium Channel ERG (KhERGCh) (AID 2283333)
# Voltage-gated inwardly rectifying potassium channel KCNH2 (Homo sapiens), sequence (Q12809 whole entry, looked up): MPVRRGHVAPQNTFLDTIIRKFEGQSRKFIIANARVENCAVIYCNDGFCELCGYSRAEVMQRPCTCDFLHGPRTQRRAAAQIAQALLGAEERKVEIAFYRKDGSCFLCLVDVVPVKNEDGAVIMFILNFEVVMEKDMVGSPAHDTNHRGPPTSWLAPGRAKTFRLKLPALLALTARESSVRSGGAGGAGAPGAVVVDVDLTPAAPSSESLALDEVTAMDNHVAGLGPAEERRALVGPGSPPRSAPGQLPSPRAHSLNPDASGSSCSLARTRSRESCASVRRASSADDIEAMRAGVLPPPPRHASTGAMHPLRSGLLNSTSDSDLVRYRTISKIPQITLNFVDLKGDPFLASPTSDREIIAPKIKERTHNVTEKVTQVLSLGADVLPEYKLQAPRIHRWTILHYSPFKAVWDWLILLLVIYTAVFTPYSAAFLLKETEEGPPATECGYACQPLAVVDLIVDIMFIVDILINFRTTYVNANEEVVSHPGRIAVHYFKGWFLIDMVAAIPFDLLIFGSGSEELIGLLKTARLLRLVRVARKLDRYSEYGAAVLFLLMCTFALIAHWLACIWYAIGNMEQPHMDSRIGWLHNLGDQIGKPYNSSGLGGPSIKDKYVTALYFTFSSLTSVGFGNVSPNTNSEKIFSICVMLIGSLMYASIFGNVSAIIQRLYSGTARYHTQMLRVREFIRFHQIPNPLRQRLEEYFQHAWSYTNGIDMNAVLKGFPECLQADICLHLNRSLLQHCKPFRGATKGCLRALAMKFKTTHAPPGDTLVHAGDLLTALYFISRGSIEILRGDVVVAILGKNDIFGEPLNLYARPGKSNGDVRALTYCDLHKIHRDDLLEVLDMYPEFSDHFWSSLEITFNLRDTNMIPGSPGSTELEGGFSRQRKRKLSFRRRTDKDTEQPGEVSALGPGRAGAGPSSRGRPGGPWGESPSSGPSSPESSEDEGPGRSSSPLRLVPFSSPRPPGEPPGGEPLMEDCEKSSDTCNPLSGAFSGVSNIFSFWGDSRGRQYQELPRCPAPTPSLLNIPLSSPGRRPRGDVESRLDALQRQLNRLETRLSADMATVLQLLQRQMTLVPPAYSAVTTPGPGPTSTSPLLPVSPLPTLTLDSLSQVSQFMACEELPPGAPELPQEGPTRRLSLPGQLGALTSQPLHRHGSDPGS
# Outline: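 Cell-free radioligand competition binding on hERG protein extracted from CHO cells, read by filter-based scintillation counting 0.75 h after dosing. Primary screen at 25 uM in duplicate, actives followed in concentration series. Signal loss fitted versus DMSO.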
# [13] = target: rat Thyrotropin Releasing Hormone Receptor (TRH), Trhr (gene 25570) (UniProt Q01717); assay: NVS_GPCR_rTRH: NovaScreen (NVS) G Protein-Coupled Receptor Assay for rat Thyrotropin Releasing Hormone Receptor (TRH) (AID 2283329);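 note: hit means lower bound tracer signal versus DMSO baseline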
# rat Thyrotropin Releasing Hormone Receptor (TRH), Trhr (gene 25570), sequence (Q01717 whole entry, looked up): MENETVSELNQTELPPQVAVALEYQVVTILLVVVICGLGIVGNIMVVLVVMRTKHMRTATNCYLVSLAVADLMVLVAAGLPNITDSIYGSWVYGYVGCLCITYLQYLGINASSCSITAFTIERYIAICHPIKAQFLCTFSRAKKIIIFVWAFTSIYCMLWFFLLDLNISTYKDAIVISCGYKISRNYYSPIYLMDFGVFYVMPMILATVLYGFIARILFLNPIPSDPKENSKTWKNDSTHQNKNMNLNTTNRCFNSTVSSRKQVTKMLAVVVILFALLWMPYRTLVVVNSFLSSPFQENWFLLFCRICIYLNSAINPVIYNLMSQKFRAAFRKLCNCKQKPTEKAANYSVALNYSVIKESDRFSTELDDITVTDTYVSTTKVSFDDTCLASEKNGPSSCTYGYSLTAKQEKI
# Outline: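 Competitive radioligand binding on rat forebrain membrane preparations, with filtration and scintillation readout after 4 h. Primary testing in duplicate at 25 uM; actives confirmed in concentration-response. DMSO defined baseline.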
# [14] = target: bovine Gamma-Aminobutyric Acid Type A Receptor BDZ, alpha 5 site (GABARa5), GABRA5 (gene 523515) (UniProt Q08E50); assay: NVS_LGIC_bGABARa5: NovaScreen (NVS) Ligand-Gated Ion Channel Assay for bovine Gamma-Aminobutyric Acid Type A Receptor BDZ, alpha 5 site (GABARa5) (AID 2283323)
# bovine Gamma-Aminobutyric Acid Type A Receptor BDZ, alpha 5 site (GABARa5), GABRA5 (gene 523515), sequence (Q08E50 whole entry, looked up): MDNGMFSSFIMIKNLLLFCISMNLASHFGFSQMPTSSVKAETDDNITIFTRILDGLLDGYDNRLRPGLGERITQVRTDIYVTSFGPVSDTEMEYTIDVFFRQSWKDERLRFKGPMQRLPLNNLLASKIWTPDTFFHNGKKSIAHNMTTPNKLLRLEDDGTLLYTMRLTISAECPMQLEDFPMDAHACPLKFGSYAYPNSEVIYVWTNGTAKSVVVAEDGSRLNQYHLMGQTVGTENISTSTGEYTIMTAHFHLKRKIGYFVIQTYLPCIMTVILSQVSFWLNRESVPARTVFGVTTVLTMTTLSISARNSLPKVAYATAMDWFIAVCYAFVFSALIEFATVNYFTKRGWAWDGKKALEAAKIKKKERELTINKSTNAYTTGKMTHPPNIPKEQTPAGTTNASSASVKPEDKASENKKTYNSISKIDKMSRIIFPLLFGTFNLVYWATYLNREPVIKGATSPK
# Outline: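 Radioligand competitive displacement binding on bovine hippocampal membranes, read 1 hr after dosing by filter-based scintillation counting. Primary screen at 25 uM in duplicate; actives (e.g. ≥30% inhibition) then run in concentration-response up to 50 uM.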
# [15] = target: rat Glutamate, AMPA Site (AMPA), Gria1 (gene 50592) (UniProt P19490); assay: NVS_LGIC_rAMPA: NovaScreen (NVS) Ligand-Gated Ion Channel Assay for rat Glutamate, AMPA Site (AMPA) (AID 2283324)
# rat Glutamate, AMPA Site (AMPA), Gria1 (gene 50592), sequence (P19490 whole entry, looked up): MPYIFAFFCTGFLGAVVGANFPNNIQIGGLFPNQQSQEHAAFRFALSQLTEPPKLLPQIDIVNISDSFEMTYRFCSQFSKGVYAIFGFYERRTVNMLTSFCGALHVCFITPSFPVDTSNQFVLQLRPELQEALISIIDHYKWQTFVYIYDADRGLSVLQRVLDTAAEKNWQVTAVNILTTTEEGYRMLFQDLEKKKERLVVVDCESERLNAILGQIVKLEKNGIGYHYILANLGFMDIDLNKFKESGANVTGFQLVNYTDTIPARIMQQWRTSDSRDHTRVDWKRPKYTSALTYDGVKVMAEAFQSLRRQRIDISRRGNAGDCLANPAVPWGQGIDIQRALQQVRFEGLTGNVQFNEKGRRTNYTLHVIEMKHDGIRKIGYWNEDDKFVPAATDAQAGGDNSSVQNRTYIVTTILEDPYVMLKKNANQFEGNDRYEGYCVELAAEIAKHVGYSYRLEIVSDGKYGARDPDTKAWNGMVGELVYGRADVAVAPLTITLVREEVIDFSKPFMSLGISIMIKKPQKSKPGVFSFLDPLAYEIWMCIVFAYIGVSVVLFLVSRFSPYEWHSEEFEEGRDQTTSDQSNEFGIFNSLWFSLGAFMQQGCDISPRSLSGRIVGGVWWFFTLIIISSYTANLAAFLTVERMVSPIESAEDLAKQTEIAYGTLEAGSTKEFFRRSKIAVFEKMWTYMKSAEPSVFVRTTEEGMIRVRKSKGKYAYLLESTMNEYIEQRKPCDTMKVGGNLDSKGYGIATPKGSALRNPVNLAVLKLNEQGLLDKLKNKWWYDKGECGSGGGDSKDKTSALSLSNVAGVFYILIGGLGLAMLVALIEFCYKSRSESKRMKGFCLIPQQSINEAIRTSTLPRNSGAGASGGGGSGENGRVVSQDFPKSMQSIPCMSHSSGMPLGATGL
# Outline: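 Rat forebrain membranes; radioligand binding read 1 h after dosing by filtration and scintillation counting. Duplicate single-point screen at 25 uM, then concentration-response to 50 uM for threshold hits (e.g. 30% inhibition); loss of signal vs DMSO.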
# [16] = target: rat Vasopressin 1 Receptor (V1), Avpr1a (gene 25107) (UniProt P30560); assay: NVS_GPCR_rV1: NovaScreen (NVS) G Protein-Coupled Receptor Assay for rat Vasopressin 1 Receptor (V1) (AID 2283316)
# rat Vasopressin 1 Receptor (V1), Avpr1a (gene 25107), sequence (P30560 whole entry, looked up): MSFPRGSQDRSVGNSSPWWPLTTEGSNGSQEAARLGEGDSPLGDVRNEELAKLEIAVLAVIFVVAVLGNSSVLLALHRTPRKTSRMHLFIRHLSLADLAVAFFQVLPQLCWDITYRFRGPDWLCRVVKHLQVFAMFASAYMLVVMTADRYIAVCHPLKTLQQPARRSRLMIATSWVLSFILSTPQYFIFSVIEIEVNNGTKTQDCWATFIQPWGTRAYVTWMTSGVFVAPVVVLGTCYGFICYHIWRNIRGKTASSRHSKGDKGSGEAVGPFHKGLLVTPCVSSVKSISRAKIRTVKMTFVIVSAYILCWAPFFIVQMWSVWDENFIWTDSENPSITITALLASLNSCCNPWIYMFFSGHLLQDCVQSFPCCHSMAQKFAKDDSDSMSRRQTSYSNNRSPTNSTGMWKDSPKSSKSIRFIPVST
# Outline: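 Radioligand binding on rat liver membranes, 1.5 h incubation, filter-based scintillation counting. Single 25 uM screen in duplicate; chemicals meeting threshold (e.g. 30% inhibition) run in concentration-response up to 50 uM.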
# [17] = target: human Androgen Receptor (AR), AR (gene 367) (UniProt P10275); assay: NVS_NR_hAR: NovaScreen (NVS) Nuclear Receptor Binding Assay for human Androgen Receptor (AR) (AID 2283332)
# Outline: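 LnCAP cell-free extract; radioligand displacement read by scintillation counting after 20 h. Primary screen single concentration 25 uM in duplicate, actives then run as concentration series; loss-of-signal fitted relative to DMSO baseline.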
# [18] = target: Sodium channel protein type 1 subunit alpha (Rattus norvegicus) (UniProt P04774); assay: NVS_IC_rNaCh_site2: NovaScreen (NVS) Ion Channel Assay for rat Sodium Channel, Site 2 (NaCh) (AID 2283322);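 note: hit means loss of radioligand binding signal relative to DMSO so AC50 marks displacement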
# Outline: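 Membranes: rat forebrain. Format: competitive radioligand displacement, filter separation, scintillation readout, 1 h exposure. Primary screen in duplicate at 25 uM; actives retested in concentration series.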
compound,measurement,setting,value
C[N+]1(C)CCCCC1,AC50,[1],6.52 µM (active)
same,outcome,[2],inactive
CSc1nnc(C(C)(C)C)c(=O)n1N,outcome,[3],inactive
same,outcome,[4],inactive
same,outcome,[5],inactive
same,outcome,[6],inactive
CN1COCN(Cc2cnc(Cl)s2)C1=N[N+](=O)[O-],outcome,[7],inactive
CCc1cccc(CC)c1N(COC)C(=O)CCl,outcome,[8],inactive
same,outcome,[9],inactive
same,AC50,[10],11.1 µM (active)
same,AC50,[2],5.18 µM (active)
COP(=O)(OC)OC(Br)C(Cl)(Cl)Br (stereo not drawn),outcome,[3],inactive
CCOP(=O)(OCC)Oc1cc(C)nc(C(C)C)n1,outcome,[1],inactive
same,outcome,[10],inactive
CCCCSP(=O)(SCCCC)SCCCC,outcome,[11],inactive
same,AC50,[10],17.9 µM (active)
same,outcome,[12],inactive
same,AC50,[2],3.75 µM (active)
CC(=NC#N)N(C)Cc1ccc(Cl)nc1,AC50,[1],8.03 µM (active)
CCOC(=O)CC(SP(=O)(OC)OC)C(=O)OCC (stereo not drawn),outcome,[8],inactive
same,outcome,[13],inactive
same,outcome,[10],inactive
same,AC50,[2],19.7 µM (active)
CC1=NNC(=O)N(/N=C/c2cccnc2)C1,outcome,[3],inactive
same,outcome,[14],inactive
same,outcome,[10],inactive
same,outcome,[6],inactive
CC(C)=CC1C(C(=O)OCN2C(=O)C3=C(CCCC3)C2=O)C1(C)C (stereo not drawn),outcome,[8],inactive
same,AC50,[7],38.2 µM (active)
same,outcome,[15],inactive
same,AC50,[10],13.5 µM (active)
same,outcome,[2],inactive
COc1ccc(C(=CC(=O)N2CCOCC2)c2ccc(Cl)cc2)cc1OC,AC50,[16],6.22 µM (active)
same,outcome,[8],inactive
same,outcome,[3],inactive
same,outcome,[7],inactive
same,outcome,[10],inactive
same,AC50,[17],1.79 µM (active)
same,outcome,[2],inactive
same,outcome,[6],inactive
C[Si](Cn1cncn1)(c1ccc(F)cc1)c1ccc(F)cc1,outcome,[8],inactive
same,AC50,[7],25.7 µM (active)
same,AC50,[18],18.1 µM (active)
same,outcome,[13],inactive
same,AC50,[10],25 µM (active)
same,outcome,[2],inactive
CCOP(=S)(OCC)Oc1ccc2c(C)c(Cl)c(=O)oc2c1,outcome,[8],inactive
same,AC50,[10],3.86 µM (active)
same,AC50,[2],0.541 µM (active)
N#CSCSC#N,AC50,[16],2.01 µM (active)
CCCCOC(=O)c1ccccc1C(=O)O,outcome,[11],inactive
same,outcome,[14],inactive
same,outcome,[10],inactive
CON=C(C(=O)OC)c1ccccc1CON=C(C)c1cccc(C(F)(F)F)c1,AC50,[16],11.1 µM (active)
same,outcome,[15],inactive
same,outcome,[13],inactive
same,AC50,[10],1.06 µM (active)
same,AC50,[2],0.612 µM (active)
Nc1nc(N)nc(NC2CC2)n1,outcome,[3],inactive
COP(=O)(OC)C(O)C(Cl)(Cl)Cl (stereo not drawn),outcome,[11],inactive
FC(F)C(F)(F)OCC(Cn1cncn1)c1ccc(Cl)cc1Cl (stereo not drawn),AC50,[7],12.6 µM (active)
same,AC50,[18],25 µM (active)
same,outcome,[13],inactive
same,AC50,[10],19.4 µM (active)
same,AC50,[12],19.9 µM (active)
same,AC50,[2],5.37 µM (active)
same,AC50,[6],7.26 µM (active)
COc1cccc(C(=O)NN(C(=O)c2cc(C)cc(C)c2)C(C)(C)C)c1C,AC50,[16],0.491 µM (active)
CC[C@H](C)[C@H]1O[C@]2(C=C[C@@H]1C)C[C@@H]1C[C@@H](C/C=C(\C)[C@@H](O[C@H]3C[C@H](OC)[C@@H](O[C@H]4C[C@H](OC)[C@@H](NC)[C@H](C)O4)[C@H](C)O3)[C@@H](C)/C=C/C=C3\CO[C@@H]4[C@H](O)C(C)=C[C@@H](C(=O)O1)[C@]34O)O2,outcome,[11],inactive
same,outcome,[8],inactive
same,AC50,[7],4.83 µM (active)
same,AC50,[18],16.6 µM (active)
same,AC50,[14],1.56 µM (active)
same,AC50,[9],16.4 µM (active)
same,AC50,[12],0.00229 µM (active)
same,AC50,[6],10 µM (active)
CCCOCC(=Nc1ccc(Cl)cc1C(F)(F)F)n1ccnc1,AC50,[8],12.1 µM (active)
same,outcome,[7],inactive
same,outcome,[18],inactive
same,AC50,[10],8.63 µM (active)
same,outcome,[12],inactive
same,AC50,[2],0.807 µM (active)
same,outcome,[6],inactive
